What was measured:
Experiment in all cases: DAPPL (digital affinity profiling via proximity ligation, sequencing); 10 mM Tris-HCl pH 7.5, 50 mM NaCl, 1 mM DTT, 4% glycerol, room temperature, 30 min; GST-TFs on glutathione beads, 16-mer random dsDNA library, 0.1% formaldehyde crosslink after washing; high values mean tight binding
[1] = target: T1, FEV (Homo sapiens, UniProt Q99581 1-238); details: protein: recombinant; tags: N-terminal GST; dsDNA, one strand shown
T1 sequence: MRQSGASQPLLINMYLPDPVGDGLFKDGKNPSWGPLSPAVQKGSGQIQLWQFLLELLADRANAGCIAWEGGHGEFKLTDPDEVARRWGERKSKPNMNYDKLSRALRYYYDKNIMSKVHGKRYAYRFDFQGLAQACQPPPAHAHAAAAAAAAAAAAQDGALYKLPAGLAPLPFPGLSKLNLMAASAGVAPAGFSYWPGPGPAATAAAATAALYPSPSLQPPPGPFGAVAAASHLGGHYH
Outline: (§1)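 GST fusions of human transcription factors were expressed in yeast and captured with glutathione beads. Once given DNA barcodes and pooled alongside a tag-only sample, they were incubated for 30 min at room temperature with 200 nmole of a random double-stranded 16-mer DNA library in Tris/NaCl/DTT/glycerol buffer, then washed, crosslinked (0.1% formaldehyde), proximity-ligated, PCR-amplified and sequenced on an Illumina NextSeq500. The binding signal of each hexamer is its read frequency for a factor divided by its frequency for the tag-only sample.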

[2] = target: ETV5 (Homo sapiens, UniProt P41161 1-510); details: protein: recombinant; tags: N-terminal GST; dsDNA, one strand shown
Sequence of ETV5 (P41161 whole entry): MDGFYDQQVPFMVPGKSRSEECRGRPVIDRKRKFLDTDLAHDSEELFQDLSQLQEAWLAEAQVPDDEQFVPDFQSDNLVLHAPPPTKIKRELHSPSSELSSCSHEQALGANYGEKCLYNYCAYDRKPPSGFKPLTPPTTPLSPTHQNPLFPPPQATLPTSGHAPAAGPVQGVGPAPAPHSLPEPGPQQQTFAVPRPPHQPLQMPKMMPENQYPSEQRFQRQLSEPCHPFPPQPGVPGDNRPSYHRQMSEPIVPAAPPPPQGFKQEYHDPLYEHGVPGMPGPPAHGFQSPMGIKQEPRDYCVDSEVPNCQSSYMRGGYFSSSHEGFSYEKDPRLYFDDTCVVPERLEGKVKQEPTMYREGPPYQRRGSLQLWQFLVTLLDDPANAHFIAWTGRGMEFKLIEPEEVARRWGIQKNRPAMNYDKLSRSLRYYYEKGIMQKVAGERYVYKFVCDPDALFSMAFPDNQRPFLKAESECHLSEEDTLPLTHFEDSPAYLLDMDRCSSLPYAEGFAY
Outline: as §1

[3] = target: HSF1 (Homo sapiens, UniProt Q00613 1-529); details: protein: recombinant; tags: N-terminal GST; chain copies: 3; dsDNA, one strand shown
Sequence of HSF1 (Q00613 whole entry): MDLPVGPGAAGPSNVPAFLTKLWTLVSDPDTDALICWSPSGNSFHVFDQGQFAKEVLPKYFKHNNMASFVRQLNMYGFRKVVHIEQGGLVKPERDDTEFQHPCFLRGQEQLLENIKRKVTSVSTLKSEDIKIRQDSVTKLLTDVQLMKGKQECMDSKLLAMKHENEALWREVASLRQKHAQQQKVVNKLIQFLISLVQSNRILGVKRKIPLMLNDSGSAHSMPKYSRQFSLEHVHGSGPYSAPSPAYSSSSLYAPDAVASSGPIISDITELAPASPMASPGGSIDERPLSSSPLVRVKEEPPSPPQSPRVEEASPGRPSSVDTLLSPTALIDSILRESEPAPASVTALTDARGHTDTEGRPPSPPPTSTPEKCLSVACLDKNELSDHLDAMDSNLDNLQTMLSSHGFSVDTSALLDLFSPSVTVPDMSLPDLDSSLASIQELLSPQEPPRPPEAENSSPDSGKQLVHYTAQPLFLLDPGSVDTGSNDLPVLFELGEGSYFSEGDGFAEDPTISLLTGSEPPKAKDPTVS
Outline: as §1

[4] = target: T2, SPIC (Homo sapiens, UniProt Q8N5J4 1-248); details: protein: recombinant; tags: N-terminal GST; dsDNA, one strand shown
T2 sequence: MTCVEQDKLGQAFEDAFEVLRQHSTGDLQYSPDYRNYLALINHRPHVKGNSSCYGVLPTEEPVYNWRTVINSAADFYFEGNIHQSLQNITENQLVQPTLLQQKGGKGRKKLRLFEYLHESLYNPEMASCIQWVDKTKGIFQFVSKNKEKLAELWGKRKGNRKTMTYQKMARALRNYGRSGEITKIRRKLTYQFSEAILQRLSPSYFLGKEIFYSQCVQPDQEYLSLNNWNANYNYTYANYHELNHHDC
Outline: as §1

[5] = target: ELF4 (Homo sapiens, UniProt Q99607 1-663); details: protein: recombinant; tags: N-terminal GST; dsDNA, one strand shown
Sequence of ELF4 (Q99607 whole entry): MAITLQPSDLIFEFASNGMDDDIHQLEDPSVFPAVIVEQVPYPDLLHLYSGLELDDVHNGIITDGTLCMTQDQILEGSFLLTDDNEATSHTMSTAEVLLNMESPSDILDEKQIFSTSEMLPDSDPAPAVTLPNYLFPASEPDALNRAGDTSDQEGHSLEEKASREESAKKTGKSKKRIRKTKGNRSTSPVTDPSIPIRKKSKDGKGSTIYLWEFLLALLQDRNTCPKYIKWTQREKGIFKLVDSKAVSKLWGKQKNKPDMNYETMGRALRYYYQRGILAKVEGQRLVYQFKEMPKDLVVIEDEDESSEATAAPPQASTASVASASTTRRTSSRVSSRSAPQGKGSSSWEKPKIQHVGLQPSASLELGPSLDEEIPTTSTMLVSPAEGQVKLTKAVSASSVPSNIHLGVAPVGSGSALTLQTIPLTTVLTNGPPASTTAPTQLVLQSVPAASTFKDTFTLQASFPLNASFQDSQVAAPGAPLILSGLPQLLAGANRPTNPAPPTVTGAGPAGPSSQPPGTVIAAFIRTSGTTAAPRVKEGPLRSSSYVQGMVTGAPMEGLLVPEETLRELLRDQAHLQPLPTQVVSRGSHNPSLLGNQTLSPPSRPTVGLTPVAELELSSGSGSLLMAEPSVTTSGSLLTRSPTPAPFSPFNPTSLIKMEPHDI
Outline: as §1

[6] = target: T3, ELK4 (Homo sapiens, UniProt P28324-2 1-405); details: protein: recombinant; tags: N-terminal GST; dsDNA, one strand shown
T3 sequence: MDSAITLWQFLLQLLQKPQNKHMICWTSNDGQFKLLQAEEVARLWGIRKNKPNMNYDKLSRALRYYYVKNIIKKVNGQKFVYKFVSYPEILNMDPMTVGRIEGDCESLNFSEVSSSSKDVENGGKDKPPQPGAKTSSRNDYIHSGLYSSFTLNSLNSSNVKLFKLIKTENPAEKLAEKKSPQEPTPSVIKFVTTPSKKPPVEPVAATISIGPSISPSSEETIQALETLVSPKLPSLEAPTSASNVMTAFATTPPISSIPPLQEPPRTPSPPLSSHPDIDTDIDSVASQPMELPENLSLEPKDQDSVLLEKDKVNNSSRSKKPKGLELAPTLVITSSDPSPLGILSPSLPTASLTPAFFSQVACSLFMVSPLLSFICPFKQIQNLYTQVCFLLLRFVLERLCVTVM
Outline: as §1

[7] = target: T4, ETV2 (Homo sapiens, UniProt O00321 1-342); details: protein: recombinant; tags: N-terminal GST; dsDNA, one strand shown
T4 sequence: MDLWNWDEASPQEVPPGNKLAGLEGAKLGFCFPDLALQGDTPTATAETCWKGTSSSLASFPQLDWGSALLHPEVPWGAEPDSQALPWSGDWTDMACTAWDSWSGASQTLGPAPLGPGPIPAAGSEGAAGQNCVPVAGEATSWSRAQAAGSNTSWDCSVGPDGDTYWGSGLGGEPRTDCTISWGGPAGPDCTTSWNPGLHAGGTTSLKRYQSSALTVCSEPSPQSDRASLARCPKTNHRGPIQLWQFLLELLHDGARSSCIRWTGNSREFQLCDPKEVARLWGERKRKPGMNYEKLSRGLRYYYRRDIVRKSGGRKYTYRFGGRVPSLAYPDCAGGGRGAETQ
Outline: as §1

[8] = target: T5, ELF3 (Homo sapiens, UniProt P78545 1-371); details: protein: recombinant; tags: N-terminal GST; dsDNA, one strand shown
T5 sequence: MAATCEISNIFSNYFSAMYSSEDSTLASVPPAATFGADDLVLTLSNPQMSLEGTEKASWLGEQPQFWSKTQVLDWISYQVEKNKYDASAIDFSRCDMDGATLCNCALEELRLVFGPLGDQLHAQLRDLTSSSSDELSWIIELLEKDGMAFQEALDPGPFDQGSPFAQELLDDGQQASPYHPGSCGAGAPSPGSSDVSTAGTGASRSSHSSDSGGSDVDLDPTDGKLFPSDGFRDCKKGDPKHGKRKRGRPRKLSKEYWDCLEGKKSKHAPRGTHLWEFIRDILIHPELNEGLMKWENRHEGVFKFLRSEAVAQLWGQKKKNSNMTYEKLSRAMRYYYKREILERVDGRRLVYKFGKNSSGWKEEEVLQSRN
Outline: as §1

[9] = target: CRX (Homo sapiens, UniProt O43186 1-299); details: protein: recombinant; tags: N-terminal GST; dsDNA, one strand shown
Sequence of CRX (O43186 whole entry): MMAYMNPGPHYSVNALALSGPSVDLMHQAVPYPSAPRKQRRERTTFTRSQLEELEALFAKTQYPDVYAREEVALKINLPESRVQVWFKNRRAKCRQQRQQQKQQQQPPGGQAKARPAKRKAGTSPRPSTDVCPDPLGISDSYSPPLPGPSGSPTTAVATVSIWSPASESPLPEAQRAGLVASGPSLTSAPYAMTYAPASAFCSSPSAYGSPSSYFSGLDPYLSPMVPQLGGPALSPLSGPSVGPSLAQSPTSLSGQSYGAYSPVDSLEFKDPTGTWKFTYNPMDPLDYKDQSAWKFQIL
Outline: as §1

[10] = target: ETV1 (Homo sapiens, UniProt P50549 1-477); details: protein: recombinant; tags: N-terminal GST; dsDNA, one strand shown
Sequence of ETV1 (P50549 whole entry): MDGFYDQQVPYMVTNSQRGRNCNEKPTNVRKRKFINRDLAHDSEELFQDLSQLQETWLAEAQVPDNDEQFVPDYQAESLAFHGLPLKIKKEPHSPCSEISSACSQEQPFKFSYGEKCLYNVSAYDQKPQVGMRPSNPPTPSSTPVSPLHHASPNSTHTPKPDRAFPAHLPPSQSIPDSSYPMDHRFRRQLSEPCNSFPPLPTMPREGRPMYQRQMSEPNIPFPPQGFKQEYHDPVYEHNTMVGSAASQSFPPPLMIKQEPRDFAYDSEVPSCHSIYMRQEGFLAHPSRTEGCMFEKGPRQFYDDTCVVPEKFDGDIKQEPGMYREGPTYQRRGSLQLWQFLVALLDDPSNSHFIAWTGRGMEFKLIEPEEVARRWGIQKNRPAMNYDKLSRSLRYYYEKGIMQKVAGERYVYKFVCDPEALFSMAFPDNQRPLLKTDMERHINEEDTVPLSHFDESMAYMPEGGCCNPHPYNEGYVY
Outline: as §1

Sequence	binding signal [1]	binding signal [2]	binding signal [3]	binding signal [4]	binding signal [5]	binding signal [6]	binding signal [7]	binding signal [8]	binding signal [9]	binding signal [10]
ATCTTA	1.1 fold enrichment (6-mer frequency, TF over GST control)	1.1 fold enrichment (6-mer frequency, TF over GST control)	1.47 fold enrichment (6-mer frequency, TF over GST control)	1.05 fold enrichment (6-mer frequency, TF over GST control)	1.1 fold enrichment (6-mer frequency, TF over GST control)	1.18 fold enrichment (6-mer frequency, TF over GST control)	1.12 fold enrichment (6-mer frequency, TF over GST control)	1.12 fold enrichment (6-mer frequency, TF over GST control)	2.11 fold enrichment (6-mer frequency, TF over GST control)	1.12 fold enrichment (6-mer frequency, TF over GST control)
TCTGAT	1.18 fold enrichment (6-mer frequency, TF over GST control)	1.23 fold enrichment (6-mer frequency, TF over GST control)	1.28 fold enrichment (6-mer frequency, TF over GST control)	1.26 fold enrichment (6-mer frequency, TF over GST control)	1.24 fold enrichment (6-mer frequency, TF over GST control)	1.19 fold enrichment (6-mer frequency, TF over GST control)	1.11 fold enrichment (6-mer frequency, TF over GST control)	1.17 fold enrichment (6-mer frequency, TF over GST control)	1.55 fold enrichment (6-mer frequency, TF over GST control)	1.15 fold enrichment (6-mer frequency, TF over GST control)
ATCTGG	1.23 fold enrichment (6-mer frequency, TF over GST control)	1.11 fold enrichment (6-mer frequency, TF over GST control)	2.08 fold enrichment (6-mer frequency, TF over GST control)	1.1 fold enrichment (6-mer frequency, TF over GST control)	1.22 fold enrichment (6-mer frequency, TF over GST control)	1.31 fold enrichment (6-mer frequency, TF over GST control)	1.23 fold enrichment (6-mer frequency, TF over GST control)	1.23 fold enrichment (6-mer frequency, TF over GST control)	1.65 fold enrichment (6-mer frequency, TF over GST control)	1.24 fold enrichment (6-mer frequency, TF over GST control)
ATTCGA	1.27 fold enrichment (6-mer frequency, TF over GST control)	1.28 fold enrichment (6-mer frequency, TF over GST control)	2.51 fold enrichment (6-mer frequency, TF over GST control)	1.41 fold enrichment (6-mer frequency, TF over GST control)	1.38 fold enrichment (6-mer frequency, TF over GST control)	1.2 fold enrichment (6-mer frequency, TF over GST control)	1.37 fold enrichment (6-mer frequency, TF over GST control)	1.55 fold enrichment (6-mer frequency, TF over GST control)	1.63 fold enrichment (6-mer frequency, TF over GST control)	1.3 fold enrichment (6-mer frequency, TF over GST control)
AGCCTT	1.15 fold enrichment (6-mer frequency, TF over GST control)	1.13 fold enrichment (6-mer frequency, TF over GST control)	1.26 fold enrichment (6-mer frequency, TF over GST control)	1.17 fold enrichment (6-mer frequency, TF over GST control)	1.18 fold enrichment (6-mer frequency, TF over GST control)	1.03 fold enrichment (6-mer frequency, TF over GST control)	1.2 fold enrichment (6-mer frequency, TF over GST control)	1.23 fold enrichment (6-mer frequency, TF over GST control)	1.42 fold enrichment (6-mer frequency, TF over GST control)	1.17 fold enrichment (6-mer frequency, TF over GST control)
CTCTGG	1.33 fold enrichment (6-mer frequency, TF over GST control)	1.32 fold enrichment (6-mer frequency, TF over GST control)	1.81 fold enrichment (6-mer frequency, TF over GST control)	1.25 fold enrichment (6-mer frequency, TF over GST control)	1.36 fold enrichment (6-mer frequency, TF over GST control)	1.23 fold enrichment (6-mer frequency, TF over GST control)	1.09 fold enrichment (6-mer frequency, TF over GST control)	1.37 fold enrichment (6-mer frequency, TF over GST control)	1.35 fold enrichment (6-mer frequency, TF over GST control)	1.22 fold enrichment (6-mer frequency, TF over GST control)
CGACAA	1.3 fold enrichment (6-mer frequency, TF over GST control)	1.24 fold enrichment (6-mer frequency, TF over GST control)	1.12 fold enrichment (6-mer frequency, TF over GST control)	1.15 fold enrichment (6-mer frequency, TF over GST control)	1.18 fold enrichment (6-mer frequency, TF over GST control)	1.13 fold enrichment (6-mer frequency, TF over GST control)	1.08 fold enrichment (6-mer frequency, TF over GST control)	1.17 fold enrichment (6-mer frequency, TF over GST control)	1.03 fold enrichment (6-mer frequency, TF over GST control)	1.18 fold enrichment (6-mer frequency, TF over GST control)
